The nature of assay [1]: NS1 protein of Zika virus - qHTS assay to identify small molecule inhibitors in human HEK 293 cells (AID 1347053). Further: nearly all actives have a fitted effect of over 55% in size. The procedure, abridged:
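TR-FRET signal from two anti-ZIKV NS1 antibodies quantified NS1 in HEK 293 cells 24 h after MR766 infection at MOI = 0.5; compounds were added 1 h before virus. Uninfected cells and infected cells defined the NS1 normalization range.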
Background: Quantitative high-throughput screening tests each substance at several concentrations.

Assay [2] in a line: qHTS of pediatric cancer cell lines to identify multiple opportunities for drug repurposing: Primary screen for TC32 cells (AID 1347089). Further: nearly all actives have a fitted effect of over 60% in size. The procedure, abridged: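 Luminescent CellTiter-Glo read-out of metabolically active TC32 cells after 48 h compound exposure. Primary: MIPE 11-point, 0.78 nM–46 µM; NPC 8-point, 0.59 nM–46 µM. Confirmatory: 11-point dilutions.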
Assay [3] can be described thus: qHTS of pediatric cancer cell lines to identify multiple opportunities for drug repurposing: Primary screen for DAOY cells (AID 1347090). Further: nearly all actives have a fitted effect of over 55% in size. In short, it runs like this:
(§1)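 Viability measured as metabolically active cells via CellTiter-Glo luminescence following 48 hours of compound exposure, 11-point dilutions in confirmatory testing. 500-1,000 cells/well plated 5 hours before dosing; controls were DMSO and 2.3 µM bortezomib.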

Assay [4] is described as follows: qHTS of pediatric cancer cell lines to identify multiple opportunities for drug repurposing: Primary screen for SJ-GBM2 cells (AID 1347091). The procedure, abridged: as §1
Assay [5] in a line: qHTS of pediatric cancer cell lines to identify multiple opportunities for drug repurposing: Primary screen for A673 cells (AID 1347092). Further: nearly all actives have a fitted effect of over 45% in size. The procedure, abridged:
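A673 cells (500-1,000 cells/well in growth media) were pre-incubated 5 h at 37 degrees C, then exposed to compounds for 48 h. Viability was read as CellTiter-Glo luminescence; concentration-response curves came directly from the primary screen.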

The nature of assay [6]: qHTS of pediatric cancer cell lines to identify multiple opportunities for drug repurposing: Primary screen for SK-N-MC cells (AID 1347093). In short, it runs like this: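 Metabolically active cells were quantified by ATP-dependent luminescence (CellTiter-Glo, 15 min at room temperature) following 48 h treatment. Cells had been plated at 500-1,000 per well and settled for 5 h beforehand.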

The nature of assay [7]: qHTS of pediatric cancer cell lines to identify multiple opportunities for drug repurposing: Primary screen for BT-37 cells (AID 1347094). In short, it runs like this:
(§2)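 Plated cells (500-1,000 per well, growth media) were allowed to settle for 5 hours, treated with compound dilutions for 48 hours, then lysed with CellTiter-Glo for 15 min at room temperature before luminescence reading.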

Assay [8] in a line: qHTS of pediatric cancer cell lines to identify multiple opportunities for drug repurposing: Primary screen for NB-EBc1 cells (AID 1347095). The procedure, abridged:
as §2

Several values for one entry are separate records, joined by “and”; a condition that tells them apart may be missing. Identical values can stand only once. Results filed as inconclusive are left out. Some compounds were tested as several samples or in several runs, with calls that do not always agree. Activity calls are given as the source filed them. The call rests on the fitted dose curve; in most records, active means well fitted curve in the direction sought with a large enough effect; inconclusive means small, poorly fitted or top-dose-only effect, or another doubt; inactive means no such curve, though single readings can be large; an effect the other way counts as inactive or inconclusive.
Potency means the concentration at half of the fitted maximal effect.

Take `COC(=O)Nc1nc2ccc(C(=O)c3ccccc3)cc2[nH]1`: the Potency entry in assay [1] is “inactive”. Further, the Potency in assay [2] is 210 nM (active) and 3.3 µM (active); in assay [3] it was 106 nM (active) and 1.18 µM (active); in assay [4] it was 376 nM (active); in assay [5], 106 nM (active) and 935 nM (active); in assay [6], 53.1 nM (active) and 332 nM (active); in assay [7], 347 nM (active) and 2.43 µM (active). In addition, the Potency in assay [8] was 188 nM (active).
Turning to `COc1ccc2c(c1)c(CC(=O)OCC(=O)O)c(C)n2C(=O)c1ccc(Cl)cc1`, the Potency result in assay [1], in assay [2], in assay [3], in assay [4], in assay [5] and in assay [7] was “inactive” in each case. Also, the Potency result in assay [8] was “inactive”.
Turning to `COc1ccccc1OCC(O)COC(N)=O` (centres undefined), the Potency result in assay [1], in assay [2], in assay [3], in assay [4], in assay [5] and in assay [7] was “inactive” throughout. Moreover, in assay [8], the Potency entry is “inactive”.
Regarding `Cc1noc(NS(=O)(=O)c2ccc(N)cc2)c1C`, the Potency entry in assay [1], in assay [2], in assay [3], in assay [4], in assay [5] and in assay [6] was “inactive” in each case. Also, the Potency entry in assay [7] and in assay [8] was “inactive” throughout.
Consider `NNC(=O)c1ccncc1`, for which the Potency entry in assay [1], in assay [2], in assay [3], in assay [4], in assay [5] and in assay [6] was “inactive” throughout. Also, the Potency entry in assay [7] and in assay [8] was “inactive” in each case.
As to `CNNCc1ccc(C(=O)NC(C)C)cc1`, the Potency result in assay [1], in assay [2], in assay [3], in assay [4], in assay [5] and in assay [7] was “inactive” in each case. For the same compound, the Potency result in assay [8] was “inactive”.
Regarding `Cc1cc(NS(=O)(=O)c2ccc(N)cc2)no1`, the Potency entry in assay [1], in assay [2], in assay [3], in assay [4], in assay [5] and in assay [7] was “inactive” in each case. Moreover, in assay [8], the Potency result was “inactive”.
Take `O=P(O)(O)C(O)(Cc1cccnc1)P(=O)(O)O`: the Potency entry in assay [1], in assay [2], in assay [3], in assay [4], in assay [5] and in assay [6] was “inactive” in each case. Further, the Potency entry in assay [7] and in assay [8] was “inactive” in each case.
`C[C@]12C=CC(=O)C=C1CC[C@@H]1[C@@H]2C(=O)C[C@@]2(C)[C@H]1CC[C@]2(O)C(=O)CO`: the Potency result in assay [1], in assay [2], in assay [3], in assay [4], in assay [5] and in assay [7] was “inactive” throughout. Further, the Potency result in assay [8] was “inactive”.
Turning to `CNS(=O)(=O)Cc1ccc2[nH]cc(CCN(C)C)c2c1`, the Potency entry in assay [1], in assay [2], in assay [3], in assay [4], in assay [5] and in assay [7] was “inactive” each time. Further, the Potency entry in assay [8] is “inactive”.
For `CCCOc1ccc(C(=O)OCCN(CC)CC)cc1N`, the Potency entry in assay [1], in assay [2], in assay [3], in assay [4], in assay [5] and in assay [7] was “inactive” in each case. For the same compound, the Potency entry in assay [8] is “inactive”.
As to `COC(=O)Nc1nc2ccc(S(=O)c3ccccc3)cc2[nH]1` (centres undefined), the Potency entry in assay [1] was “inactive”. Also, the Potency in assay [2] was 1.18 µM (active); in assay [3], 841 nM (active) and 14.8 µM (active); in assay [4], 596 nM (active) and 14.8 µM (active); in assay [5], 841 nM (active) and 9.35 µM (active); in assay [6], 376 nM (active) and 8.33 µM (active); in assay [7] it was 1.55 µM (active). Also, in assay [8], the Potency was 473 nM (active) and 8.33 µM (active).
For the compound `CCOc1cc(N)c(Cl)cc1C(=O)NCC1CN(Cc2ccc(F)cc2)CCO1` (centres undefined), the Potency result in assay [1], in assay [2], in assay [3], in assay [4], in assay [5] and in assay [7] was “inactive” throughout. For the same compound, the Potency entry in assay [8] is “inactive”.
`O=S(=O)(O)CCS`: the Potency entry in assay [1], in assay [2], in assay [3], in assay [4], in assay [5] and in assay [7] was “inactive” in each case. Besides, the Potency entry in assay [8] was “inactive”.
As for `COc1cccc(N(C)C(=S)Oc2ccc3c(c2)CCCC3)n1`, the Potency result in assay [1] is “inactive and 18.7 µM (active)”. Moreover, the Potency entry in assay [2], in assay [3], in assay [4], in assay [5], in assay [7] and in assay [8] was “inactive” in each case.
For the compound `Cc1ncc([N+](=O)[O-])n1CCO`, the Potency entry in assay [1], in assay [2], in assay [3], in assay [4], in assay [5] and in assay [7] was “inactive” in each case. In addition, in assay [8], the Potency entry is “inactive”.
On to `CCCc1cc(C(N)=S)ccn1`, for which the Potency result in assay [1], in assay [2], in assay [3], in assay [4], in assay [5] and in assay [7] was “inactive” throughout. For the same compound, the Potency result in assay [8] is “inactive”.

The record behind these values is PubChem BioAssay (NCATS).
